The source of these data is PubChem BioAssay AID493194 (Broad Institute, 2011).

Potency and affinity values are given separately. Inconclusive results are not listed. A call without a number means that no potency is given here. Activity calls are given as the source filed them.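 Rule for the calls: active = a valid curve of falling signal whose half-effect concentration is at most ten times the top tested dose; inconclusive = flat curve at 30 to 70% inhibition, or poor fit; inactive = signal rise, flat within 30%, or potency beyond limit.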

The target in this assay is Scavenger receptor class B member 1 (Mus musculus) (UniProt Q61009). Kind of assay: inhibitors of SR-BI mediated HDL lipid uptake, dose response, ldlA[mSR-BI] cells, fluorescence, cherry pick (AID 493194).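 Note: CHO cells lacking LDL receptor and overexpressing mouse SR-BI; cellular uptake of fluorescently labeled HDL measured as cell fluorescence.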 Particulars: CHO ldlA[mSR-BI] DiI-HDL uptake fluorescence, 3 h; series mostly up to 35 µM.
Scavenger receptor class B member 1 (Mus musculus), sequence (Q61009 whole entry, looked up): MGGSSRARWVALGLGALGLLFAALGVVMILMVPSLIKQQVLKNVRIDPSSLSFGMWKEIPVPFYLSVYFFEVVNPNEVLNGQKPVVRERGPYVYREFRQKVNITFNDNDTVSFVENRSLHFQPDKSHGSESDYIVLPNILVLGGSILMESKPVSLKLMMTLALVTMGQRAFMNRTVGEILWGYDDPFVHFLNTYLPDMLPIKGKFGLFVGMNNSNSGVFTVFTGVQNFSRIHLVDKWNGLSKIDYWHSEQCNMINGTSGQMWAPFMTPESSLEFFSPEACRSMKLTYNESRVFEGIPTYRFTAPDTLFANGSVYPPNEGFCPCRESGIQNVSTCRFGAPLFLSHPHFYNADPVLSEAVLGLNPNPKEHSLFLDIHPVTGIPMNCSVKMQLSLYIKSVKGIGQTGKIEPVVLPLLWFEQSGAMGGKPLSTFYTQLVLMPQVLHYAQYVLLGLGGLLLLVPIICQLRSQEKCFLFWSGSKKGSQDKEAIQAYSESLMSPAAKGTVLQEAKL
Take `NC(=O)c1cc(-c2ccccc2)sc1NC(=O)CN1CCCCC1`: the outcome was inactive. Under `COc1ccccc1C(CC(=O)Nc1ccccc1C)c1ccc(OC(C)C)cc1` (stereo not drawn) stands “inactive”; under `C[C@@H]1COC(=O)[C@H](NC(=O)OCC2c3ccccc3-c3ccccc32)C/C=C\C[C@@H](CC(=O)N[C@H](CO)Cc2ccccc2)C(=O)N1`, “inactive”; under `CC(C)[C@H](NC(=O)c1ccco1)C(=O)OCC(=O)c1ccc2c(c1)NC(=O)CO2`, “inactive”. Under `O=C(N[C@@H]1C/C=C\C[C@@H](CC(=O)N(CCO)Cc2ccccc2)C(=O)NCCOC1=O)OCC1c2ccccc2-c2ccccc21` stands “inactive”; under `Cc1ccc(OCc2cc(C(=O)N3CCCC(O)C3)no2)cn1` (stereo not drawn), “inactive”; under `O=C(OCc1ccccc1)N1CCC2CC1c1cc(-c3ccccc3)ccc12` (stereo not drawn), “inactive”. As for `Cc1ccc(Sc2nc(-c3ccccc3)nnc2C(F)(F)F)cc1`, the call was inactive.

`COc1cc2c(cc1OC)-c1cc(OCc3ccccc3Cl)nc(=O)n1CC2`: the molecule was called inactive. In the case of `COc1cccc(-c2nnc(SC(C(=O)c3c[nH]c4ccccc34)c3ccccc3)n2C)c1` (stereo not drawn), the result was inactive. Turning to `CCOC(=O)c1[nH]c2c(c1-c1ccccc1)C(=O)CC(c1ccc(Cl)cc1)C2` (stereo not drawn), the result was inactive. The entry for `CCSCC1COC(c2cccn2Cc2ccc(C)cc2)=N1` (stereo not drawn) is “inactive”; for `N#Cc1ccc(CN2CCN(C(=O)c3ccc(S(=O)(=O)NCc4ccco4)cc3)CC2)cc1` it is “inactive”; for `Cc1c(Nc2nc3ccccc3nc2N2CCN(c3ccccc3)CC2)c(=O)n(-c2ccccc2)n1C` it is “inactive”.

For the molecule `Cc1c(Cl)cccc1S(=O)(=O)N1CCC(C(=O)NNC(=O)C2CC2)CC1`, the result was inactive. Under `CCN(C(=O)COn1nnc2ccc(S(=O)(=O)N(C)C)cc21)C1CCS(=O)(=O)C1` (stereo not drawn) stands “inactive”. Take `Cc1ccc(NC(=O)CSc2nnc([C@H](C)NC(=O)OC(C)(C)C)o2)c(C)c1`: the result was inactive.

With `COc1ccc(N2CC(C(=O)N3CCN(S(=O)(=O)c4ccc(F)c(F)c4)CC3)CC2=O)c(OC)c1` (stereo not drawn), the call was inactive. The entry for `COCCN(C(=O)COC(=O)c1ccccc1Nc1ccccc1)c1c(N)n(Cc2ccccc2)c(=O)[nH]c1=O` is “inactive”; for `COc1ccc(CN2CCN(C(=O)c3ccc(S(=O)(=O)NCc4ccco4)cc3)CC2)cc1` it is “inactive”. For `COc1ccc(COC(=O)c2ccc(Br)c(S(=O)(=O)N3CCOCC3)c2)cc1F`, the call was inactive. Consider `Fc1ccc(-c2cc(-c3cccs3)cc(-c3ccccc3)n2)cc1`, for which the molecule was called inactive. For the molecule `Cc1sc(NC(=O)Cc2ccc3c(c2)OCO3)nc1-c1ccc2c(c1)CCN2C(=O)c1cccc(F)c1`, the molecule was classed as inactive. Take `CCOc1ccc(NC(=O)CN2CCN(CC(=O)Nc3ccc(OC)cc3)CC2)cc1`: the outcome was inactive.

On to `O=C(Nc1cccc(NC(=O)c2ccccc2Cl)c1)c1ccc(F)cc1`, for which the result was inactive. Under `CC(C)CN(CC(C)C)C(=O)COn1nnc2ccc(S(=O)(=O)N3CCOCC3)cc21` stands “inactive”; under `CC(C)c1cc(CNC(=O)C2CCC(=O)N(CCc3ccc(Cl)cc3)C2)on1` (stereo not drawn), “inactive”.

For `O=C(NCC1CCCO1)c1ccc2c(c1)N(Cc1ccc(F)cc1Cl)C(=O)CS2` (stereo not drawn), the molecule was called inactive.

For `CC(=O)Nc1cccc(NC(=O)c2ccc3c(c2)CCN3S(=O)(=O)c2ccccc2)c1`, the molecule was called inactive. As to `Cc1nn(Cc2ccccc2)c(C)c1NC(=O)c1cc2nc(-c3ccco3)cc(C(F)(F)F)n2n1`, the molecule was called inactive.

`COc1ccc(NC(=O)c2ccc3c(c2)CCN3S(=O)(=O)c2ccccc2)cc1`: the outcome was inactive. Under `COc1cc(NC(=O)C2CC(c3c(F)cccc3Cl)=NO2)c(OC)cc1Cl` (stereo not drawn) stands “inactive”.

In the case of `COc1ccc2sc(-c3ccc(N(C)C)cc3)c(C#Cc3cncn3C)c2c1`, the molecule was classed as inactive. Consider `COc1ccccc1C(=O)NCCn1cc(SCC(=O)Nc2nnc(C)s2)c2ccccc21`, for which the molecule was classed as inactive. Regarding `Cc1sc(NC(=O)c2cccc([N+](=O)[O-])c2)c(C(N)=O)c1-c1ccc(C(C)(C)C)cc1`, the molecule was classed as inactive. Take `O=C(C1=COCCO1)N(Cc1nnc(-c2ccccc2Cl)o1)C1CC1`: the call was inactive.

For the molecule `CC(=O)Nc1cc(NC(C)=O)cc(C(=O)OCC(=O)N(c2ccccc2)C2CCS(=O)(=O)C2)c1` (stereo not drawn), the molecule was called inactive. `COc1ccc(C2/C=C\CN(S(=O)(=O)c3ccc(-c4ccccc4)cc3)CC(=O)N2Cc2ccc(F)cc2)cc1` (stereo not drawn): the molecule was classed as inactive.
